TDP1 inh = inhibitors of human tyrosyl-DNA phosphodiesterase TDP1; Q9NUW8; Potency, µM (top dose mostly 130 µM), for the others: at the top dose activity change, negative = inhibition, hits mostly inhibitors; actives 0.28% (n = 350,000); recombinant TDP1, AlphaScreen DNA substrate cleavage; note: nearly all actives have a fitted effect of over 40% in size
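AlphaScreen read-out: signal falls as enzyme removes the 3' tyrosine-FITC from a 5'-biotinylated DNA oligo (15 nM, 5 min, RT). Enzyme was E. coli-made recombinant Tdp1 at 1 nM, exposed to compound for 15 min beforehand; beads 10 ug/ml, 10 min.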
GCN5L2 inh = blocks human GCN5L2 histone acetyltransferase | actives 0.21% (n = 390,000) | Potency, µM (series often up to 58.9 µM), for inactives: top-dose activity change, negative = inhibition, most hits filed as inhibitors | GCN5L2 HAT assay, ThioGlo1 CoA-SH fluorescence | Q92830
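Free CoA generated was detected with ThioGlo1 (50uM) fluorescence at Ex340nm/Em540nm, read immediately and after 20 min at room temperature. Enzyme, 20 nM in HEPES pH 7.5 buffer, saw compounds 15 min before adding 75uM H3(1-25) peptide and 70uM acetyl-CoA.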
APEX1 inh = blocks human APE1 abasic DNA cleavage; actives 0.35% (n = 350,000); Potency, µM (highest dose often 65.8 µM), for inactives: at the top dose activity change, negative = inhibition, most hits filed as inhibitors; P27695; AID 2517; recombinant APE1, TAMRA/BHQ-2 abasic DNA cleavage fluorescence;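 note: plate controls were vehicle for no effect and reference inhibitor for full effect; nearly all actives have a fitted effect of over 55% in size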
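Enzyme (0.75 nM final) and test compound are incubated 15 min at room temperature before adding 50 nM quenched THF abasic-site duplex. Cleavage dequenches TAMRA, followed at 525/598 nm over three reads one minute apart.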
RECQ1 inh-1 = blocks DNA unwinding by human RECQ1 | actives 0.54% (n = 240,000) | Potency, µM (doses to about 57.3 µM), without a hit: at the top dose activity, negative = inhibition, hits mostly inhibitors | P46063 | RECQ1 DNA unwinding, red fluorescence kinetic read;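 note: plate controls were vehicle for no effect and no enzyme for full effect; nearly all actives have a fitted effect of over 30% in size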
Target sequence (P46063 whole entry, looked up): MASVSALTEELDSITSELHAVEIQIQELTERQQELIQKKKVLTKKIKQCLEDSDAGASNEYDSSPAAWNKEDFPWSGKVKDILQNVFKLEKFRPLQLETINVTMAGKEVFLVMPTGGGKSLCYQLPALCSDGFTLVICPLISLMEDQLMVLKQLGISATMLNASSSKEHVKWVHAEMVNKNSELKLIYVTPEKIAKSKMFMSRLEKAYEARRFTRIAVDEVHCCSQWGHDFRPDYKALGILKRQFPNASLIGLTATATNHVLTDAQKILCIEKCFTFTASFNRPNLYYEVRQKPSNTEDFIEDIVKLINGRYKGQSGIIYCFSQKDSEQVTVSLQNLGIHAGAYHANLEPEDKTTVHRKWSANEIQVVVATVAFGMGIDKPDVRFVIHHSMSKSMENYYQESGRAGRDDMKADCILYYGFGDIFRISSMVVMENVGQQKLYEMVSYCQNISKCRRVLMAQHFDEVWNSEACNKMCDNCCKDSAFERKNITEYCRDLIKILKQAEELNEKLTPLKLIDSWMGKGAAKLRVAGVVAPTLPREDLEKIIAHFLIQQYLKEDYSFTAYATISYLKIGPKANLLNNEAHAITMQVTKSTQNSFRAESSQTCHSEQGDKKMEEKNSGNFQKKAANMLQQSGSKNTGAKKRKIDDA
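50 nM RECQ1T1 preincubated 15 min with compound in Tris pH 8.0 buffer with MgCl2, DTT, Tween-20 and 2.5 ug/ml poly(dI-dC); started with 200 nM TAMRA/BHQ-2 forked duplex and 2 mM ATP. Unwinding read as fluorescence (525/598 nm), two reads 2 h apart.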
BLM helicase inh = Bloom syndrome helicase (human) inhibition; P54132; recombinant BLM DNA unwinding, fluorescence dequenching; Potency, µM (doses to about 56.1 µM), for the others: at the top dose activity change, negative = inhibition, most hits filed as inhibitors; actives 0.2% (n = 350,000); AID 2528;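 note: plate controls were vehicle for no effect and no enzyme for full effect; nearly all actives have a fitted effect of over 35% in size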
RECQ1 inh conf = confirmation of human RECQ1 helicase inhibitors | Potency, µM (titrated, usually from 229 µM), without a hit: top-dose activity change, negative = inhibition, most hits filed as inhibitors | AID 2708 | actives 28% (n = 610) | RECQ1 helicase DNA unwinding, fluorescence | shares compounds with RECQ1 inh-1; note: nearly all actives have a fitted effect of over 45% in size
RECQ1 ADP FP = ADP displacement flagged in RECQ1 inhibitor counter-screen; shares compounds with RECQ1 inh-1; ADP fluorescence polarization displacement counterscreen; Potency, µM (top dose mostly 228 µM), for the others: top-dose activity change, negative = inhibition, actives largely listed as inhibitors; actives 27% (n = 530); note: nearly all actives have a fitted effect of over 45% in size
RECQ1 inh-2 = confirmation of human RECQ1 helicase inhibitors. shares compounds with RECQ1 inh-1. recombinant RECQ1 DNA unwinding, red fluorescence. Potency, µM (series often up to 119 µM), for the others: top-dose activity, negative = inhibition, actives largely listed as inhibitors. actives 15% (n = 1,100); note: nearly all actives have a fitted effect of over 50% in size
* hit, by the source's call; i = inactive; ? = inconclusive; . = not tested or not shown; ! = not confirmed by another sample; [ ] = remark or other dose. This is a sample that favours compounds with a hit; in the whole collection about 0.87% have one here. Calls come from the whole dose curve; as a rule, active = well fitted curve in the direction sought with a large enough effect; inconclusive = small, poorly fitted or top-dose-only effect, or another doubt; inactive = no such curve, though single readings can be large; an effect the other way counts as inactive or inconclusive. Unless noted, % is set by controls: 0 for no effect and ±100 for the full control effect; potency is the fitted concentration of half-maximal effect.

SMILES	TDP1 inh	GCN5L2 inh	APEX1 inh	RECQ1 inh-1	BLM helicase inh	RECQ1 inh-2	others
N#Cc1nc(Nc2cc(F)cc(F)c2)c2ncn(C3CCCC3)c2n1	0%	.	.	.	.	.
Cc1cccc(NC(=O)C2C(c3ccccc3)C2(Cl)Cl)c1 (configuration not stated)	-4%	-27%	-3%	?	-8%	-14%
Clc1ccccc1-c1nnc2sc(-c3ccco3)nn12	5%	-10%	5%	-5%	2%	.
CCOc1cccc(=O)c2c(C)n(-c3ccc(C(=O)O)cc3)c(C)c12	.	-11%	?	?	33%	?
CC(C)c1nnc(NC(=O)c2ccc(N3C(=O)CCC3=O)cc2)s1	0%	6%	-4%	5%	0%	.
Cc1noc(C)c1COc1ccc(C(=O)Nc2cccnc2)cc1	1%	-13%	-8%	0.89µM*	-19%	-32%	RECQ1 inh conf=56µM*;RECQ1 ADP FP=126µM*
C[C@@H]1CC[C@@]2(OC1)O[C@H]1C[C@H]3[C@@H]4CC[C@H]5C[C@@H](O)CC[C@]5(C)[C@H]4CC(=O)[C@]3(C)[C@H]1[C@@H]2C	.	.	-2%[21 µM]	.	.	.
COc1ccc(C2Nc3ccccc3C(=O)N2Cc2cccc(-c3ccccc3)c2)cc1COc1ccc(NC(C)=O)cc1 (configuration not stated)	1%	.	.	.	.	.
CCc1cc(=O)oc2c(CN3CCCC3)c(O)c(Cl)cc12	9%	-25%	12%	i	2%	.
O=C(c1cc(-c2ccccc2)on1)N1CCCc2ccccc21	3%	-12%	3%	-12%	-15%	.
CCCCC1=CC2=CC(=O)C(C)(OC(=O)C3CCCC3)C(=O)C2=CO1 (configuration not stated)	4%	-4%	1%	?	0%	79µM*
CCC(O)c1c(-c2ccccc2)nn(C)c1Cl (configuration not stated)	-2%	-5%	0%	?	1%	.
COC(=O)c1nnc(N[C@@H](Cc2c[nH]c3ccccc23)C(=O)OC)nc1C(=O)OC	.	.	0%	2%	-14%	.
O=C(C1CC1)N1CCN=C1SCc1ccc(F)cc1	-3%	-1%	0%	-9%	-8%	.
COc1ccc(OC2=NS(=O)(=O)c3ccccc32)cc1	3%	.	.	.	.	.
O=C1CCCC2=C1C1(CCCC1)N=C(Nc1nc3ccccc3n1Cc1ccccc1)N2	1%	.	.	.	.	.
CCCCc1cc(=O)oc2cc(C)c(CN3CCCC3)c(O)c12	.	?	-12%	13µM*	?	?	RECQ1 inh conf=20µM*;RECQ1 ADP FP=50µM*
CCN(CC)c1ccc2nc3c4ccccc4c(=O)cc-3oc2c1	.	1%	-20%	.	-22%	.
O=C(NCc1n[nH]c(=S)n1-c1cccc(C(F)(F)F)c1)c1ccc(S(=O)(=O)N2CCCC2)cc1	3%	-6%	25%	i	-1%	.	RECQ1 inh conf=-4%;RECQ1 ADP FP=8%
CCCCn1c(NC(=O)c2ccco2)c(S(=O)(=O)c2ccc(C)cc2)c2nc3ccccc3nc21	0%	-11%	?	?	-23%	-28%
CC1(C)Cc2c(sc3ncn(N)c(=N)c23)CO1	3%	2%	-1%	-4%	0%	.
Cc1cccc(C(=O)NCC(=O)OC(C(=O)Nc2cc(C(F)(F)F)ccc2Cl)c2ccccc2)c1 (configuration not stated)	-3%	.	.	.	.	.
COc1ccc(C(=O)N(Cc2ccco2)Cc2ccco2)c(O)c1	-7%	.	.	.	.	.
O=C(N/N=C/c1ccccc1C(=O)O)c1ccc(COc2cccc3cccnc23)cc1	0%	-11%	-2%	-10%	-6%	.	RECQ1 inh conf=-11%;RECQ1 ADP FP=-8%
N=C(N)c1ccccc1	5%[56.1 µM]	4%	4%	14µM*!	-1%	.	RECQ1 inh conf=8%[114 µM];RECQ1 ADP FP=20%[91.9 µM]
SMILES	TDP1 inh	GCN5L2 inh	APEX1 inh	RECQ1 inh-1	BLM helicase inh	RECQ1 inh-2	others
COc1cccc(-c2nnc(SC(C(=O)c3c[nH]c4ccccc34)c3ccccc3)n2C)c1 (configuration not stated)	4%	2%	-6%	-7%	-4%	.	RECQ1 inh conf=2%;RECQ1 ADP FP=15%
COc1ccc2c(c1)Cc1sc(NC(=O)c3cccs3)nc1-2	9%	-4%	-13%	?	-20%	17%
O=C1/C(=C/c2ccco2)SC(=S)N1c1cccnc1	.	28µM*	4µM*	8.9µM*	32µM*	.	RECQ1 inh conf=50µM*;RECQ1 ADP FP=50µM*
CS(=O)(=O)c1ccc2c(c1)sc1nc(=O)c(/C=C3/C=CC(=O)C(O)=C3)c(N)n12	-10%	?	25µM*	16µM*	25µM*	7.9µM*
COCCn1c(C)cc(O)c(C(c2ccc(OC)cc2)N2CCN(c3ccccc3)CC2)c1=O (configuration not stated)	5%	-10%	.	.	0%	.
O=S(=O)(c1ccc2nc(-c3ccco3)c(-c3ccco3)nc2c1)N1CCOCC1	1%	?	?	32µM*	14µM*	15%
O=C(CCCN1C(=O)/C(=C\c2cccs2)SC1=S)NNC(=O)c1cccnc1	2%	-14%	-5%	2.8µM*	0%	.	RECQ1 inh conf=?;RECQ1 ADP FP=3%[91.9 µM]
COc1ccc(N2Cc3cccc(C(=O)Nc4cc(C)cc(C)c4)c3C2=O)cc1	-6%	-26%	.	.	-16%	.
Cc1nn(Cc2ccc(F)cc2)c(C)c1NC(=O)c1cc(-c2ccco2)on1	10%	4%	-23%	?	-7%	?
COc1ccccc1-c1nnc2n1N=C(c1ccc(O)c(O)c1)CS2	-12%	57%	?	32µM*	-15%	?
CCCCN(C(=O)Cn1ncc(Cl)c(Cl)c1=O)c1c(N)n(CC(C)C)c(=O)[nH]c1=O	3%	?	-5%	28µM*	-18%	?
CCCCn1c(SCC(=O)c2ccc(O)c(O)c2)nc2ccsc2c1=O	6%	-4%	-9%	22µM*	-24%	8.9µM*
COc1ccc(OC)c(-c2nnc3n2N=C(c2ccc(OC)c(O[C@H]4CCOC4)c2)CS3)c1	.	.	-5%	.	.	.
CC(C)CO/N=C1/C[C@@H](O)[C@@H](O)[C@@H]2[C@@H]3C(=O)N(C(C)(C)C)C(=O)[C@H]3CC[C@@H]12	7%[21 µM]	.	30%[12.4 µM]	i[11.5 µM]	3%[12.4 µM]	.

High-throughput results from PubChem BioAssay.
